SMILES strings stand for the structures. Where “and” joins values, the source holds several entries; their conditions need not be identical. Identical values can stand only once. Results filed as inconclusive are left out. A call without a number means that no potency is given here. Calls of active or inactive are those of the source. Unless noted, calls follow the shape of the dose curve; as a rule, active = well fitted cell-killing curve with a large enough effect in the repeat runs; inconclusive = weak or mixed curves, or effect the other way; inactive = no such curve, though single readings can be large or run the other way.

The nature of the first test: qHTS assay for small molecule agonists of the antioxidant response element (ARE) signaling pathway (AID 743202; active = well fitted activation curve with a large enough effect in the signal ratio in the repeat runs, not every such curve was filed as active; the % refers to the signal ratio; also: potency is read from the fitted curve at half-maximal effect). Particulars: HepG2 ARE-bla reporter, beta-lactamase FRET, 16 h; series mostly up to 73.3 µM. In a few lines: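 HepG2 ARE-bla reporter line, 2,000 cells/well; 5 h preincubation 37 C/5% CO2; compound (DMSO) 16 h 37 C; B/G FRET substrate 2 h RT; fluorescence intensity.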
For the compound `Cn1c([N+](=O)[O-])cnc1COC(N)=O`, the Potency entry was “inactive”.
Still for that read-out and setting: then `CC(C)Cc1ccccc1`, with “inactive”; and `O=[N+]([O-])C(CO)(CO)CO`, with 33.9 µM (active) and 21.7 µM (active).
As for `O=S(=O)(O)CCS`, the Potency result is “inactive”.
For `OC[C@@H](O)[C@@H](O)[C@H](O)[C@@H](O)CO`, the Potency entry was “inactive”.
For the compound `CC1Cc2ccccc2N1NC(=O)c1ccc(Cl)c(S(N)(=O)=O)c1` (stereo not drawn), the Potency result is “inactive”.
In the case of `COC(=O)c1ccccc1O`, the Potency result was “inactive”.
`COC(=O)c1ccc(C(=O)OC)cc1`: the Potency entry is “inactive”.
For the compound `c1ccc2ccccc2c1`, the Potency entry was “inactive”.
On the same count and under the same terms, then `CC(C)(CO)COC(=O)C(C)(C)CO`, with “inactive”.
Still for that read-out and setting: the entry for `O=[N+]([O-])c1cccc(Cl)c1` is “inactive”; for `CC1COc2ccccc2N1C(=O)C(Cl)Cl` (stereo not drawn) it is 19.3 µM (active) and 27.3 µM (active).
Turning to `CCCCCCCCC`, the Potency entry is “inactive”.
Consider `Cc1cc(=O)[nH]c(C(C)C)n1`, for which the Potency result is “inactive”.
As to `Nc1c(S(=O)(=O)O)cc(Br)c2c1C(=O)c1ccccc1C2=O`, the Potency is 27.9 µM (active).
Same read-out and setting: then `CCCCOCCO`, with “inactive”; and `CC(=O)Nc1ccc(C(=O)O)cc1`, with “inactive”.
With `COCC(=O)O`, the Potency result was “inactive”.
Take `C=CC(=O)OCCCCCCCC(C)C`: the Potency entry was “inactive”.
Consider `CCCCCCCCCCCCOCC1CO1` (stereo not drawn), for which the Potency result was “inactive”.
`CCC(C)C=O` (stereo not drawn): the Potency result is “inactive”.
The same measure, in the same setting: the entry for `O=S(=O)(O)c1cc(S(=O)(=O)O)c2c(N=Nc3ccccc3)c(O)ccc2c1` is “inactive”.
For `CC1(C)CC(N=C=O)CC(C)(CN=C=O)C1` (stereo not drawn), the Potency result was “inactive”.
Still for that read-out and setting: the entry for `Clc1cc(Cl)c(Cl)cc1Cl` is “inactive”; for `O=C(Cl)c1c(Cl)c(Cl)c(C(=O)Cl)c(Cl)c1Cl` it is “inactive”.
As for `CS(=O)(=O)c1ccc([C@@H](O)[C@@H](CO)NC(=O)C(Cl)Cl)cc1`, the Potency entry is “inactive”.
On to `C=C1C2CCC(C2)C1(C)C` (stereo not drawn), for which the Potency entry is “inactive”.
For the compound `CCOC(=O)[C@H](CCc1ccccc1)N[C@@H](C)C(=O)N1Cc2ccccc2C[C@H]1C(=O)O`, the Potency result was “inactive”.
With `C=C(C)C(=O)OCCCCCCCCCCCC`, the Potency result is “inactive”.
With `OC1CCCC1`, the Potency entry was “inactive”.
For `COCC(C)O` (stereo not drawn), the Potency result was “inactive”.
With `Cc1ccc(C)c(C)c1`, the Potency result is “inactive”.
In the case of `O=Nc1ccc(O)cc1`, the Potency entry was “inactive”.
Take `OCCOCCOCCOCCO`: the Potency result was “inactive”.
On to `CCCCOCCOCCOC(=O)CCCCC(=O)OCCOCCOCCCC`, for which the Potency result is “inactive”.
The same measure, in the same setting: the entry for `CC[Si](OC(C)=O)(OC(C)=O)OC(C)=O` is “inactive”; for `OC[C@@H](O)[C@H](O)[C@H](O)[C@@H](O)CO` it is “inactive”.

A short description of a further test: qHTS assay for small molecule agonists of the antioxidant response element (ARE) signaling pathway - cell viability counter screen (AID 743203; calls by dose curve; also: nearly all actives have a fitted effect of over 55% in size). The note with it: ARE-bla HepG2 viability, CellTiter-Glo luminescence, 16 h; series mostly up to 73.3 µM. In a few lines: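 Viability counter screen: CellTiter-Glo luminescence, read after 30 min at room temperature, in ARE-bla HepG2 wells. Compound exposure lasted 16 h at 37C/5% CO2, following a 5 h pre-incubation of the cells after plating.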
For orientation: In qHTS, concentration-response curves come from the screen itself.
As to `Cn1c([N+](=O)[O-])cnc1COC(N)=O`, the Potency entry was “inactive”.
For the compound `CC(C)Cc1ccccc1`, the Potency result is “inactive”.
In the case of `O=[N+]([O-])C(CO)(CO)CO`, the Potency result was “inactive”.
On the same count and under the same terms, then `O=S(=O)(O)CCS`, with “inactive”.
Take `OC[C@@H](O)[C@@H](O)[C@H](O)[C@@H](O)CO`: the Potency entry is “inactive”.
For `CC1Cc2ccccc2N1NC(=O)c1ccc(Cl)c(S(N)(=O)=O)c1` (stereo not drawn), the Potency result is “inactive”.
The same measure, in the same setting: then `COC(=O)c1ccccc1O`, with “inactive”; and `COC(=O)c1ccc(C(=O)OC)cc1`, with “inactive”; and `c1ccc2ccccc2c1`, with “inactive”.
On the same count and under the same terms, the entry for `CC(C)(CO)COC(=O)C(C)(C)CO` is “inactive”.
Regarding `O=[N+]([O-])c1cccc(Cl)c1`, the Potency result is “inactive”.
Regarding `CC1COc2ccccc2N1C(=O)C(Cl)Cl` (stereo not drawn), the Potency entry was “inactive”.
In the case of `CCCCCCCCC`, the Potency result was “inactive”.
On to `Cc1cc(=O)[nH]c(C(C)C)n1`, for which the Potency entry is “inactive”.
`Nc1c(S(=O)(=O)O)cc(Br)c2c1C(=O)c1ccccc1C2=O`: the Potency result is “inactive”.
Take `Nc1cc(-c2ccncc2)c[nH]c1=O`: the Potency result is “inactive”.
For `CCCCOCCO`, the Potency entry is “inactive”.
Take `CC(=O)Nc1ccc(C(=O)O)cc1`: the Potency entry is “inactive”.
On to `COCC(=O)O`, for which the Potency result was “inactive”.
Still for that read-out and setting: then `C=CC(=O)OCCCCCCCC(C)C`, with “inactive”; and `CCCCCCCCCCCCOCC1CO1` (stereo not drawn), with “inactive”.
Consider `CCC(C)C=O` (stereo not drawn), for which the Potency result is “inactive”.
As to `O=S(=O)(O)c1cc(S(=O)(=O)O)c2c(N=Nc3ccccc3)c(O)ccc2c1`, the Potency entry was “inactive”.
For `CC1(C)CC(N=C=O)CC(C)(CN=C=O)C1` (stereo not drawn), the Potency entry was “inactive”.
On to `Clc1cc(Cl)c(Cl)cc1Cl`, for which the Potency result is “inactive”.
With `O=C(Cl)c1c(Cl)c(Cl)c(C(=O)Cl)c(Cl)c1Cl`, the Potency result was “inactive”.
Turning to `CS(=O)(=O)c1ccc([C@@H](O)[C@@H](CO)NC(=O)C(Cl)Cl)cc1`, the Potency entry was “inactive”.
Consider `C=C1C2CCC(C2)C1(C)C` (stereo not drawn), for which the Potency entry was “inactive”.
In the case of `CCOC(=O)[C@H](CCc1ccccc1)N[C@@H](C)C(=O)N1Cc2ccccc2C[C@H]1C(=O)O`, the Potency entry is “inactive”.
`C=C(C)C(=O)OCCCCCCCCCCCC`: the Potency result is “inactive”.
For the compound `OC1CCCC1`, the Potency entry is “inactive”.
Take `COCC(C)O` (stereo not drawn): the Potency result was “inactive”.
Same read-out and setting: the entry for `Cc1ccc(C)c(C)c1` is “inactive”; for `O=Nc1ccc(O)cc1` it is “inactive”.
Same read-out and setting: then `OCCOCCOCCOCCO`, with “inactive”; and `CCCCOCCOCCOC(=O)CCCCC(=O)OCCOCCOCCCC`, with “inactive”.
As for `CC[Si](OC(C)=O)(OC(C)=O)OC(C)=O`, the Potency entry is “inactive”.
Take `OC[C@@H](O)[C@H](O)[C@H](O)[C@@H](O)CO`: the Potency entry was “inactive”.

Another test is described as follows: qHTS assay for small molecule activators of the heat shock response signaling pathway - cell viability counter screen (AID 743209). Also: nearly all actives have a fitted effect of over 50% in size. The note with it: HSE-bla HeLa viability, CellTiter-Glo luminescence, 5 h; series mostly up to 62.6 µM. Summed up: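 Cytotoxicity counter screen run in the same wells as the heat-shock bla reporter assay: HeLa HSE-bla cells, 5 h compound exposure at 37 C, viability read by CellTiter-Glo luminescence.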
As to `Cn1c([N+](=O)[O-])cnc1COC(N)=O`, the Potency entry was “inactive”.
Same read-out and setting: then `CC(C)Cc1ccccc1`, with “inactive”; and `O=[N+]([O-])C(CO)(CO)CO`, with “inactive”.
As for `O=S(=O)(O)CCS`, the Potency entry is “inactive”.
The same measure, in the same setting: the entry for `OC[C@@H](O)[C@@H](O)[C@H](O)[C@@H](O)CO` is “inactive”.
Turning to `CC1Cc2ccccc2N1NC(=O)c1ccc(Cl)c(S(N)(=O)=O)c1` (stereo not drawn), the Potency entry is “inactive”.
Consider `COC(=O)c1ccccc1O`, for which the Potency entry is “inactive”.
Consider `COC(=O)c1ccc(C(=O)OC)cc1`, for which the Potency result was “inactive”.
Turning to `c1ccc2ccccc2c1`, the Potency entry is “inactive”.
`CC(C)(CO)COC(=O)C(C)(C)CO`: the Potency result was “inactive”.
In the case of `O=[N+]([O-])c1cccc(Cl)c1`, the Potency entry was “inactive”.
Turning to `CC1COc2ccccc2N1C(=O)C(Cl)Cl` (stereo not drawn), the Potency entry was “inactive”.
Take `CCCCCCCCC`: the Potency result was “inactive”.
On to `Cc1cc(=O)[nH]c(C(C)C)n1`, for which the Potency entry was “inactive”.
For the compound `Nc1c(S(=O)(=O)O)cc(Br)c2c1C(=O)c1ccccc1C2=O`, the Potency result was “inactive”.
Same read-out and setting: the entry for `Nc1cc(-c2ccncc2)c[nH]c1=O` is “inactive”.
As for `CCCCOCCO`, the Potency result was “inactive”.
Regarding `CC(=O)Nc1ccc(C(=O)O)cc1`, the Potency entry is “inactive”.
For `COCC(=O)O`, the Potency entry was “inactive”.
On the same count and under the same terms, the entry for `C=CC(=O)OCCCCCCCC(C)C` is “inactive”; for `CCCCCCCCCCCCOCC1CO1` (stereo not drawn) it is “inactive”; for `CCC(C)C=O` (stereo not drawn) it is “inactive”.
With `O=S(=O)(O)c1cc(S(=O)(=O)O)c2c(N=Nc3ccccc3)c(O)ccc2c1`, the Potency entry is “inactive”.
For the compound `CC1(C)CC(N=C=O)CC(C)(CN=C=O)C1` (stereo not drawn), the Potency entry was “inactive”.
For `Clc1cc(Cl)c(Cl)cc1Cl`, the Potency result was “inactive”.
Consider `O=C(Cl)c1c(Cl)c(Cl)c(C(=O)Cl)c(Cl)c1Cl`, for which the Potency result is “inactive”.
Regarding `CS(=O)(=O)c1ccc([C@@H](O)[C@@H](CO)NC(=O)C(Cl)Cl)cc1`, the Potency entry was “inactive”.
Regarding `C=C1C2CCC(C2)C1(C)C` (stereo not drawn), the Potency result is “inactive”.
For the compound `CCOC(=O)[C@H](CCc1ccccc1)N[C@@H](C)C(=O)N1Cc2ccccc2C[C@H]1C(=O)O`, the Potency entry is “inactive”.
Same read-out and setting: the entry for `C=C(C)C(=O)OCCCCCCCCCCCC` is “inactive”; for `OC1CCCC1` it is “inactive”; for `COCC(C)O` (stereo not drawn) it is “inactive”.
Consider `Cc1ccc(C)c(C)c1`, for which the Potency result is “inactive”.
Turning to `O=Nc1ccc(O)cc1`, the Potency result is “inactive”.
For `OCCOCCOCCOCCO`, the Potency result was “inactive”.
On the same count and under the same terms, the entry for `CCCCOCCOCCOC(=O)CCCCC(=O)OCCOCCOCCCC` is “inactive”; for `CC[Si](OC(C)=O)(OC(C)=O)OC(C)=O` it is “inactive”.
As to `OC[C@@H](O)[C@H](O)[C@H](O)[C@@H](O)CO`, the Potency result was “inactive”.

The record behind these values is PubChem BioAssay (Tox21).
